# Test results taken from the supplement of paper PMC8728848.
# The sample as a whole holds a higher share of the strongest signals than the screen did.
# B1: CV-2L (Chromobacterium violaceum), Q7NX84 (protein)
# chain: MAQQGVFTLPARINFGVTVLVNSAATQHVEIFVDNEPRAAFSGVGTGDNNLGTKVINSGSGNVRVQITANGRQSDLVSSQLVLANKLNLAVVGSEDGTDMDYNDSIVILNWPLG
# Key:
# Assay in all cases: glycan array binding signal (z-score within array); higher = stronger binding
# Settings in all cases: glycan notation: IUPAC condensed, linker removed
# Fuc(a1-2)Gal(b1-3)GalNAc = target: Fuc(a1-2)Gal(b1-3)GalNAc
# Summary of the method: (§1)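 The binding signal is a Z-score computed within each array. Data were drawn from 3228 arrays in the Consortium for Functional Glycomics database, restricted to those with a known protein sequence. Scores were averaged over arrays of the same protein sequence at different concentrations or buffers, and over linkers, and negative values can be taken as non-binding.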
# Fuc(a1-2)Gal(b1-4)Glc6S = target: Fuc(a1-2)Gal(b1-4)Glc6S
# Summary of the method: as §1
# Fuc(a1-2)Gal(b1-4)GlcNAc = target: Fuc(a1-2)Gal(b1-4)GlcNAc
# Summary of the method: as §1
# [1] = target: Fuc(a1-2)Gal(b1-4)GlcNAc(b1-2)Man(a1-3)[Fuc(a1-2)Gal(b1-4)GlcNAc(b1-2)Man(a1-6)]Man(b1-4)GlcNAc(b1-4)GlcNAc
# Summary of the method: as §1
# [2] = target: Fuc(a1-2)Gal(b1-4)GlcNAc(b1-3)Gal(b1-4)GlcNAc
# Summary of the method: as §1
# [3] = target: Fuc(a1-2)Gal(b1-4)GlcNAc(b1-3)Gal(b1-4)GlcNAc(b1-3)Gal(b1-4)GlcNAc
# Summary of the method: as §1
# [4] = target: Fuc(a1-2)Gal(b1-4)GlcNAc(b1-3)[Fuc(a1-2)Gal(b1-4)GlcNAc(b1-6)]GalNAc
# Summary of the method: as §1
# [5] = target: Fuc(a1-2)Gal(b1-4)GlcNAc6S
# Summary of the method: as §1
# [6] = target: Fuc(a1-2)Gal(b1-4)[Fuc(a1-3)]GlcNAc
# Summary of the method: as §1
# [7] = target: Fuc(a1-2)Gal6S(b1-4)Glc6S
# Summary of the method: as §1
# [8] = target: Fuc(a1-2)[Gal(a1-3)]Gal(b1-3)GlcNAc(b1-2)Man(a1-3)[Fuc(a1-2)[Gal(a1-3)]Gal(b1-3)GlcNAc(b1-2)Man(a1-6)]Man(b1-4)GlcNAc(b1-4)GlcNAc
# Summary of the method: as §1
# [9] = target: Fuc(a1-2)[Gal(a1-3)]Gal(b1-4)GlcNAc(b1-2)Man(a1-3)[Fuc(a1-2)[Gal(a1-3)]Gal(b1-4)GlcNAc(b1-2)Man(a1-6)]Man(b1-4)GlcNAc(b1-4)[Fuc(a1-6)]GlcNAc
# Summary of the method: as §1
# [10] = target: Fuc(a1-2)[Gal(a1-3)]Gal(b1-4)[Fuc(a1-3)]Glc
# Summary of the method: as §1
# [11] = target: Fuc(a1-2)[Gal(a1-3)]Gal(b1-4)[Fuc(a1-3)]GlcNAc(b1-3)GalNAc
# Summary of the method: as §1
# [12] = target: Fuc(a1-2)[GalNAc(a1-3)]Gal
# Summary of the method: as §1
# Fuc(a1-3)GlcNAc = target: Fuc(a1-3)GlcNAc
# Summary of the method: as §1
# [13] = target: Fuc(a1-3)[Gal(b1-4)]GlcNAc(b1-4)Gal(b1-4)[Fuc(a1-3)]GlcNAc(b1-4)Gal(b1-4)[Fuc(a1-3)]GlcNAc
# Summary of the method: as §1
# [14] = target: Gal(a1-3)Gal(b1-4)GlcNAc(b1-3)GalNAc
# Summary of the method: as §1
# [15] = target: Gal(a1-3)Gal(b1-4)[Fuc(a1-3)]GlcNAc(b1-2)Man(a1-3)[Gal(a1-3)Gal(b1-4)[Fuc(a1-3)]GlcNAc(b1-2)Man(a1-6)]Man(b1-4)GlcNAc(b1-4)GlcNAc
# Summary of the method: as §1
# Gal(a1-6)Glc = target: Gal(a1-6)Glc
# Summary of the method: as §1
# Gal(b1-3)GalNAc = target: Gal(b1-3)GalNAc
# Summary of the method: as §1
# [16] = target: Gal(b1-3)GlcNAc(b1-3)Gal(b1-4)Glc
# Summary of the method: as §1
# [17] = target: Gal(b1-3)[Fuc(a1-4)]GlcNAc(b1-3)Gal(b1-4)[Fuc(a1-3)]GlcNAc
# Summary of the method: as §1
# [18] = target: Gal(b1-4)GlcNAc(b1-2)Man(a1-3)[Gal(b1-4)GlcNAc(b1-2)Man(a1-6)]Man(b1-4)GlcNAc(b1-4)[Fuc(a1-6)]GlcNAc
# Summary of the method: as §1
# [19] = target: Gal(b1-4)GlcNAc(b1-2)[Gal(b1-4)GlcNAc(b1-4)]Man(a1-3)[GlcNAc(b1-4)][Gal(b1-4)GlcNAc(b1-2)[Gal(b1-4)GlcNAc(b1-6)]Man(a1-6)]Man(b1-4)GlcNAc(b1-4)GlcNAc
# Summary of the method: as §1
# [20] = target: Gal(b1-4)GlcNAc(b1-2)[Gal(b1-4)GlcNAc(b1-6)]Man(a1-6)[Gal(b1-4)GlcNAc(b1-2)Man(a1-3)]Man(b1-4)GlcNAc(b1-4)GlcNAc
# Summary of the method: as §1
# [21] = target: Gal(b1-4)GlcNAc(b1-2)[Gal(b1-4)GlcNAc(b1-6)]Man(a1-6)[GlcNAc(b1-4)][Gal(b1-4)GlcNAc(b1-2)Man(a1-3)]Man(b1-4)GlcNAc(b1-4)GlcNAc
# Summary of the method: as §1
# [22] = target: Gal(b1-4)GlcNAc(b1-3)Gal(b1-3)GlcNAc
# Summary of the method: as §1
# [23] = target: Gal(b1-4)GlcNAc(b1-3)GalNAc
# Summary of the method: as §1
# Gal4S(b1-4)GlcNAc = target: Gal4S(b1-4)GlcNAc
# Summary of the method: as §1
# [24] = target: GalNAc(a1-3)GalNAc(b1-3)Gal(a1-4)Gal(b1-4)GlcNAc
# Summary of the method: as §1
# [25] = target: GalNAc(b1-3)Gal(a1-6)Gal(b1-4)Glc
# Summary of the method: as §1
# [26] = target: GlcNAc(a1-6)Gal(b1-4)GlcNAc
# Summary of the method: as §1
# Kdn(a2-3)Gal(b1-4)GlcNAc = target: Kdn(a2-3)Gal(b1-4)GlcNAc
# Summary of the method: as §1
# [27] = target: Neu5Ac(a2-3)Gal(b1-4)[Fuc(a1-3)]GlcNAc(b1-3)Gal
# Summary of the method: as §1
# [28] = target: Neu5Ac(a2-3)Gal(b1-4)[Fuc(a1-3)]GlcNAc(b1-3)Gal(b1-4)GlcNAc
# Summary of the method: as §1
# [29] = target: Neu5Ac(a2-6)Gal(b1-4)GlcNAc(b1-2)Man(a1-3)[Neu5Ac(a2-6)Gal(b1-4)GlcNAc(b1-2)Man(a1-6)]Man(b1-4)GlcNAc(b1-4)GlcNAc
# Summary of the method: as §1
# [30] = target: Neu5Gc(a2-6)Gal(b1-4)GlcNAc
# Summary of the method: as §1
binder,measurement,setting,value
B1,glycan array binding signal (z-score),Fuc(a1-2)Gal(b1-3)GalNAc,0.156
same,glycan array binding signal (z-score),Fuc(a1-2)Gal(b1-4)Glc6S,4.43
same,glycan array binding signal (z-score),Fuc(a1-2)Gal(b1-4)GlcNAc,5.39
same,glycan array binding signal (z-score),[1],5.17
same,glycan array binding signal (z-score),[2],5.68
same,glycan array binding signal (z-score),[3],5.57
same,glycan array binding signal (z-score),[4],5.71
same,glycan array binding signal (z-score),[5],5.42
same,glycan array binding signal (z-score),[6],0.928
same,glycan array binding signal (z-score),[7],4.37
same,glycan array binding signal (z-score),[8],-0.292
same,glycan array binding signal (z-score),[9],-0.257
same,glycan array binding signal (z-score),[10],-0.019
same,glycan array binding signal (z-score),[11],-0.294
same,glycan array binding signal (z-score),[12],-0.2
same,glycan array binding signal (z-score),Fuc(a1-3)GlcNAc,1.49
same,glycan array binding signal (z-score),[13],-0.252
same,glycan array binding signal (z-score),[14],-0.341
same,glycan array binding signal (z-score),[15],-0.319
same,glycan array binding signal (z-score),Gal(a1-6)Glc,-0.347
same,glycan array binding signal (z-score),Gal(b1-3)GalNAc,-0.341
same,glycan array binding signal (z-score),[16],-0.304
same,glycan array binding signal (z-score),[17],0.831
same,glycan array binding signal (z-score),[18],-0.275
same,glycan array binding signal (z-score),[19],-0.334
same,glycan array binding signal (z-score),[20],-0.307
same,glycan array binding signal (z-score),[21],-0.316
same,glycan array binding signal (z-score),[22],-0.343
same,glycan array binding signal (z-score),[23],-0.342
same,glycan array binding signal (z-score),Gal4S(b1-4)GlcNAc,-0.355
same,glycan array binding signal (z-score),[24],-0.306
same,glycan array binding signal (z-score),[25],-0.338
same,glycan array binding signal (z-score),[26],-0.342
same,glycan array binding signal (z-score),Kdn(a2-3)Gal(b1-4)GlcNAc,-0.31
same,glycan array binding signal (z-score),[27],-0.337
same,glycan array binding signal (z-score),[28],-0.308
same,glycan array binding signal (z-score),[29],-0.336
same,glycan array binding signal (z-score),[30],-0.326
